MITF act = MITF TRPM1 promoter activation in melanoma cells; 300,000 compounds, 0.75% hits; SK-MEL-5 TRPM1-promoter luciferase, 24 h; % of positive control, neutral wells = 0; activation, % at 12.5 µM;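 active means mean activation of at least 80% with every replicate also reaching 80%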;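 further: 0% = neutral control wells and 100% = parthenolide positive control wells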
LGR2 inh = inhibitors of bursicon-induced Drosophila LGR2 receptor cAMP signaling; 380,000 compounds, 0.35% hits; AID 720647; inhibition, % at 9.99 µM; HEK293 LGR2, CRE-luciferase, bursicon-stimulated, 4 h;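 active means drop in luminescence signal, shown as inhibition above about 50% in the replicate tests, limit read from the data, passing the limit was not always enough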;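 further: agonist challenge used bursicon conditioned medium at about half maximal strength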
TWEAK-Fn14 inh = blocks TWEAK-Fn14 interaction in a reporter cell assay; TWEAK-stimulated Fn14 reporter cells, luciferase luminescence, 8 h; inhibition, % at 10 µM; 360,000 compounds, 2% hits; AID 1159606; in the data active means inhibition above about 50%
TROY signal inh = TROY signaling inhibition; Q293 LMP1-TROYcd NF-kB luciferase reporter, 4 h; inhibition, % at 10 µM; 360,000 compounds, 0.98% hits; AID 1347056;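 active means compounds whose plate-normalised and pattern-corrected inhibition of the luciferase reporter signal at the single screening dose is 50% or more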
MITF TRPM1 inh = MITF TRPM1 promoter inhibition in SK-MEL-5 cells; SK-MEL-5 TRPM1 promoter luciferase, 24 h; inhibition, % at 12.5 µM; AID 488899; 330,000 compounds, 0.83% hits;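 active means mean inhibition across replicates of 60% or more, whatever share of single replicates reaches that level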
LMP1 NFkB inh = Epstein-Barr LMP1 NF-kappaB reporter inhibition; inhibition, % at 12.5 µM; LMP1-induced NF-kappaB luciferase reporter cells, luminescence; AID 504558; 350,000 compounds, 0.69% hits; in the data active means inhibition above about 41%;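 further: 0% = neutral control wells and 100% = reference inhibitor control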
Numbers without * were called inactive; / = no result given. Rows were chosen to be rich in hits. Some 3% of all compounds tested hit in one or more screens of this group.

SMILES	MITF act	LGR2 inh	TWEAK-Fn14 inh	TROY signal inh	MITF TRPM1 inh	LMP1 NFkB inh
O=C(CN1CCCCC1CO)c1ccc(OC(F)F)cc1 (stereo unspecified)	0	18	-8	-1	-1	1
COc1cccc(OC)c1C(=O)Nc1cccc(-c2ccc(N3CCOCC3)nn2)c1	83*	7	-15	-46	-84	9
O=C(O)c1cc(N=Nc2c(O)ccc3ccccc23)cc(C(=O)O)c1	-14	/	-3	-12	15	-17
C=CCC[C@@H](Cc1ccc(F)cc1)C(=O)OC[C@@H](Cc1c[nH]c2ccccc12)NC(=O)[C@@H](CC=C)CC(=O)N(CCO)Cc1ccccc1	-16	20	49	26	16	2
C=CCOc1ccc(CN(C)CC(O)COc2ccc(CCC(C)=O)cc2)cc1 (stereo unspecified)	-7	5	55*	6	5	3
C/C(=N\NC(=O)c1cc(Br)ccc1O)c1cccs1	81*	-59	-35	-32	-71	-10
COc1cccc(NC(=O)Nc2ccc3c(c2)nnn3C)c1	107*	/	-12	-43	-104	-5
Cc1cc(C(=O)CSc2nnc(N)s2)c(C)n1Cc1cccs1	-15	75*	29	-49	17	30
COC(=O)C[C@H]1CC[C@@H]2[C@H](COC[C@H](O)CN2C(=O)Nc2cccc(F)c2)O1	/	11	/	/	/	/
COc1ccc2c3c([nH]c2c1)[C@H](CO)N(Cc1cccnc1)CC31CCN(C(=O)c2cccnc2)CC1	/	1	/	/	/	/
CCN(CC)C(=S)Oc1c(Cl)cccc1Cl	5	6	5	3	-6	-7
CCOc1ccc(N(CC(=O)Nc2c(C)cccc2C)S(=O)(=O)c2c(C)[nH]c(=O)[nH]c2=O)cc1	0	4	80*	12	-1	1
CCN(CC)c1ccc(C(=O)Nc2ccccc2)cc1[N+](=O)[O-]	87*	-87	-37	-3	-86	-32
COc1cccc2cc(C(=O)Nc3cccc(C)n3)c(=O)oc12	7	/	57*	50	-8	-20
C[C@@H]1CN([C@@H](C)CO)S(=O)(=O)c2ccc(C#CC3CC3)cc2O[C@H]1CN(C)CC1CCOCC1	/	0	/	/	/	/
O=C(Nc1ccc(N2CCCC2)cc1)c1cccc(Cl)c1	102*	-20	12	-12	-96	-21
Cc1csc(NC(=O)c2cc3c(s2)CCCC3)n1	-2	/	71*	35	5	8
C=CCN=c1scc(-c2ccccc2)n1/N=C/c1ccccn1	48	-36	-2	-6	-44	6
CCC(=O)Nc1ccc2c(c1)C(=O)N(C)C[C@@H](OC)[C@@H](C)CN(CC1CC1)[C@H](C)CO2	/	3	/	/	/	/
O=C(C[C@@H]1C[C@H]2c3cc(NC(=O)NC4CCCCC4)ccc3O[C@H]2[C@H](CO)O1)NCc1ccccc1	/	13	/	/	/	/
O=C(NC(=S)Nc1ccc2c(c1)OCCO2)c1ccccc1	37	7	43	5	-47	-33
Cn1nnnc1Sc1ncnc2scc(-c3cccc(C(F)(F)F)c3)c12	-74	88*	90*	58*	75*	21
CCCNC(=O)N[C@H]1CC[C@@H](CCn2cc(C3CCCC3)nn2)O[C@@H]1CO	/	-6	/	/	/	/
COc1ccc(C=NNC(=S)Nc2ccc(F)cc2)cc1OC	-12	50*	46	78*	14	19
Cc1ccc(S(=O)(=O)N2[C@@H](c3ccc(Cl)cc3)C(C(=O)O)=CC[C@H]2c2ccc(Cl)c(Cl)c2)cc1	-3	0	26	63*	4	-2
SMILES	MITF act	LGR2 inh	TWEAK-Fn14 inh	TROY signal inh	MITF TRPM1 inh	LMP1 NFkB inh
CCCN1[C@H](C(=O)NC2Cc3ccccc3C2)[C@@H](CO)[C@@H]2Cn3c(ccc(C4=CCCC4)c3=O)[C@@H]21	/	-2	/	/	/	/
O=C(Nc1ccc(OC(F)F)cc1)c1ncc(Cl)c(Cl)c1Cl	-22	-6	-3	-17	22	10
O=c1c2ccccc2oc2cc(Br)ccc12	22	-63	-18	-53	-25	1
CCn1cc(CNC(=O)c2ccc3nc(Cc4ccccc4F)oc3c2)cn1	22	-18	5	10	-22	-6
C[C@H]1CN([C@@H](C)CO)C(=O)c2cc(-c3ccc(C#N)cc3)cnc2O[C@H]1CN(C)C(=O)c1ccccc1	/	13	/	/	/	/
COc1cccc(CN2C(=O)[C@H]3Cc4c([nH]c5ccccc45)C(C)(C)N3C2=O)c1	-2	17	41	45	5	-10
C[C@@H]1CN([C@@H](C)CO)C(=O)Cc2cc(NC(=O)C3CCCCC3)ccc2O[C@H]1CN(C)C(=O)Nc1ccc(F)cc1	/	6	/	/	/	/
Cc1ccc(S(=O)(=O)N2CCN(Cc3nc4ccccc4[nH]3)CC2)cc1C	14	-15	-4	53*	-13	-7
S=C(NCCC(c1ccccc1)c1ccccc1)Nc1ccccc1Cl	-5	/	1	32	6	2
O=C(Nc1cccc(-c2csc(Nc3ccccc3)n2)c1)c1ccccc1	106*	-26	33	-31	-100	-22
COc1ccc(S(=O)(=O)Nc2cccc3c2O[C@H](CN(C)C(=O)NC2CCCCC2)[C@H](C)CN([C@@H](C)CO)C3=O)cc1	/	-3	/	/	/	/
O=C(CSc1ccc(F)cc1)N1CCC(c2nc3ccccc3s2)CC1	-8	12	31	19	7	0
CCCc1nc(Nc2nc3ccccc3o2)nc(C)c1C(=O)OCC	116*	/	34	-35	-113	-27
CCC(=O)N(C)C[C@H]1Oc2cc(C3=CCCC3)ccc2S(=O)(=O)N([C@H](C)CO)C[C@H]1C	/	2	/	/	/	/
CNC(=O)COC(=O)c1c2c(nc3ccccc13)CCC2	13	1	-6	18	-10	-11
Cc1cccc(N(CC(=O)NCc2ccco2)C(=O)CCC(=O)Nc2nccs2)c1C	-2	5	1	-45	1	6
CO[C@H]1CN(C)C(=O)c2cc(NC(C)=O)ccc2OC[C@H](C)N(Cc2cccc(F)c2)C[C@H]1C	/	-2	/	/	/	/
CCCc1ccc(-c2cc(C(=O)N/N=C/c3ccc([N+](=O)[O-])o3)c3ccccc3n2)cc1	-48	/	32	-20	51	58*
CC[N+]1(C)CCC(O)(/C=C/c2ccccc2)C(C(=O)/C=C/c2ccccc2)C1 (stereo unspecified)	/	24	65*	12	66*	-3
C[C@H](CO)N1C[C@H](C)[C@H](CN(C)C(=O)CCCN(C)C)OCCCC[C@H](C)Oc2ccc(NC(=O)Cc3ccccc3)cc2C1=O	/	1	/	/	/	/
Cc1ccc(-c2nc(C(=O)NCCCN(C)C)cc3c2[nH]c2ccccc23)cc1	-74	-24	-29	-51	76*	-5
CCn1c2ccccc2c2cc(NC(=O)c3coc(=O)c(Br)c3)ccc21	/	/	74*	-29	/	/
Cc1cc(C)c(C#N)c(SCC(=O)Nc2ccccc2C(N)=O)n1	/	/	10	60*	-30	1
Cc1ccc(-c2csc3ncnc(NCCN4CCOCC4)c23)cc1	-14	/	42	18	15	5
C=CCN=c1scc(-c2ccc(F)cc2)n1/N=C/c1ccccn1	20	-57	-6	-9	-13	-11

Bioassay records (PubChem)
